Experimental findings from article PMC7862700, “An all-to-all approach to the identification of sequence-specific readers for epigenetic DNA modifications on cytosine” are described below.

Holding throughout (test): DAPPL (digital affinity profiling via proximity ligation, sequencing); 10 mM Tris-HCl pH 7.5, 50 mM NaCl, 1 mM DTT, 4% glycerol, room temperature, 30 min; GST-TFs on glutathione beads, 16-mer random dsDNA library, 0.1% formaldehyde crosslink after washing; high values mean tight binding
The target in assay [1] is T1, FEV (Homo sapiens, UniProt Q99581 1-238).
T1 sequence: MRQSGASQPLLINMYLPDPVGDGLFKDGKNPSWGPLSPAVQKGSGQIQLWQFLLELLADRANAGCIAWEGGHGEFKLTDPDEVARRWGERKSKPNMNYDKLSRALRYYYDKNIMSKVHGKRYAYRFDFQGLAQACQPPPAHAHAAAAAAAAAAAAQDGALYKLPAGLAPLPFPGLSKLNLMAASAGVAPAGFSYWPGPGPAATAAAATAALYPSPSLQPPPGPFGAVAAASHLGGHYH
Conditions: protein: recombinant; tags: N-terminal GST; dsDNA, one strand shown. Summed up: (§1)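 Yeast served to express human transcription factors as GST fusions, which were then captured on glutathione beads and labelled with DNA barcodes. Pooled with a tag-only sample, they were incubated with 200 nmole of a 16-mer random double-stranded DNA library for 30 min at room temperature in Tris/NaCl/DTT/glycerol buffer, washed, crosslinked with 0.1% formaldehyde, ligated by proximity, amplified by PCR and sequenced. Dividing each hexamer's read frequency for a factor by its frequency for the tag-only sample gives the binding signal.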

Assay [2] addresses ETV5 (Homo sapiens, UniProt P41161 1-510). Conditions: protein: recombinant; tags: N-terminal GST; dsDNA, one strand shown. Summed up:
as §1

The target of assay [3] is HSF1 (Homo sapiens, UniProt Q00613 1-529). The conditions noted are these: protein: recombinant; tags: N-terminal GST; chain copies: 3; dsDNA, one strand shown. In outline:
as §1

In assay [4] the target is T2, SPIC (Homo sapiens, UniProt Q8N5J4 1-248).
T2 sequence: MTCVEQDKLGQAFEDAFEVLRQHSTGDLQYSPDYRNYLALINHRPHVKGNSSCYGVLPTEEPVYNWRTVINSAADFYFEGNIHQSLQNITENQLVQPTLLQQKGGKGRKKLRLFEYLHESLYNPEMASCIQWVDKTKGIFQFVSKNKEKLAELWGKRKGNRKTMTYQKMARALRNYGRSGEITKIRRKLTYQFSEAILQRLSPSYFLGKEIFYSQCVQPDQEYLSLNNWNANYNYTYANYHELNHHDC
Conditions: protein: recombinant; tags: N-terminal GST; dsDNA, one strand shown. Summed up: as §1

Assay [5] deals with ELF4 (Homo sapiens, UniProt Q99607 1-663). Conditions: protein: recombinant; tags: N-terminal GST; dsDNA, one strand shown. In outline:
as §1

Assay [6] has as its target T3, ELK4 (Homo sapiens, UniProt P28324-2 1-405).
T3 sequence: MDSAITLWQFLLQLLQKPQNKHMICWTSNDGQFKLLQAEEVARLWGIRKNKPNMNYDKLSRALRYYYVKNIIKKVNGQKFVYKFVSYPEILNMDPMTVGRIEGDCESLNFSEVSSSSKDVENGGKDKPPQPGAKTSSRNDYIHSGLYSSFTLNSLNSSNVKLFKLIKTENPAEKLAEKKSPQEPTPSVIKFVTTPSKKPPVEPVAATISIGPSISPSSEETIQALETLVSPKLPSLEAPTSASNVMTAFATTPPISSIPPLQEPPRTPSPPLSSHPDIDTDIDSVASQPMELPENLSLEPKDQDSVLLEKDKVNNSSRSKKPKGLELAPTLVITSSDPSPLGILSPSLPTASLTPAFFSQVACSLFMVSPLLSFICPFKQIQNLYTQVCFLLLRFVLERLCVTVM
The conditions noted are these: protein: recombinant; tags: N-terminal GST; dsDNA, one strand shown. Summed up:
as §1

Assay [7] deals with T4, ETV2 (Homo sapiens, UniProt O00321 1-342).
T4 sequence: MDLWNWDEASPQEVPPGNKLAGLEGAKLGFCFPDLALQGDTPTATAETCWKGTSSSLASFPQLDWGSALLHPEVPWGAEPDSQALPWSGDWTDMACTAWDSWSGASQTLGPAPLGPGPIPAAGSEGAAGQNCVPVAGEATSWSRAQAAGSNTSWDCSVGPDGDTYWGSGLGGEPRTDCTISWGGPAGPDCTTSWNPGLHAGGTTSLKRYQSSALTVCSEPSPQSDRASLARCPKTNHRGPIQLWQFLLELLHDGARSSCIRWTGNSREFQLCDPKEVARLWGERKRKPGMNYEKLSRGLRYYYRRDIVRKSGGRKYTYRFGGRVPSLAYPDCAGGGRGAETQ
The conditions noted are these: protein: recombinant; tags: N-terminal GST; dsDNA, one strand shown. Summed up: as §1

Assay [8] deals with T5, ELF3 (Homo sapiens, UniProt P78545 1-371).
T5 sequence: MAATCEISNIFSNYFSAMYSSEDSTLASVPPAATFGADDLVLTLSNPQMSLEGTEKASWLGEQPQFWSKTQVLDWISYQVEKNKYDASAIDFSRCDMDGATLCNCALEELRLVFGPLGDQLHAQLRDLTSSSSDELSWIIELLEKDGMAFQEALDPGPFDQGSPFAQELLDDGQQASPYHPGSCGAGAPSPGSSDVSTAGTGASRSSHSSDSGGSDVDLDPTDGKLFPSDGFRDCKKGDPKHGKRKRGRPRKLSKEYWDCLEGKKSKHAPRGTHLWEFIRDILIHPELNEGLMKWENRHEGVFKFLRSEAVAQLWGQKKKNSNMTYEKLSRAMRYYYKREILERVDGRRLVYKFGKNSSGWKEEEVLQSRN
The conditions noted are these: protein: recombinant; tags: N-terminal GST; dsDNA, one strand shown. Summed up: as §1

Assay [9] has as its target CRX (Homo sapiens, UniProt O43186 1-299). The conditions noted are these: protein: recombinant; tags: N-terminal GST; dsDNA, one strand shown. In outline:
as §1

Assay [10] addresses ETV1 (Homo sapiens, UniProt P50549 1-477). Conditions: protein: recombinant; tags: N-terminal GST; dsDNA, one strand shown. Summed up: as §1
The target of assay [11] is T6, ERF (Homo sapiens, UniProt P50548 1-548).
T6 sequence: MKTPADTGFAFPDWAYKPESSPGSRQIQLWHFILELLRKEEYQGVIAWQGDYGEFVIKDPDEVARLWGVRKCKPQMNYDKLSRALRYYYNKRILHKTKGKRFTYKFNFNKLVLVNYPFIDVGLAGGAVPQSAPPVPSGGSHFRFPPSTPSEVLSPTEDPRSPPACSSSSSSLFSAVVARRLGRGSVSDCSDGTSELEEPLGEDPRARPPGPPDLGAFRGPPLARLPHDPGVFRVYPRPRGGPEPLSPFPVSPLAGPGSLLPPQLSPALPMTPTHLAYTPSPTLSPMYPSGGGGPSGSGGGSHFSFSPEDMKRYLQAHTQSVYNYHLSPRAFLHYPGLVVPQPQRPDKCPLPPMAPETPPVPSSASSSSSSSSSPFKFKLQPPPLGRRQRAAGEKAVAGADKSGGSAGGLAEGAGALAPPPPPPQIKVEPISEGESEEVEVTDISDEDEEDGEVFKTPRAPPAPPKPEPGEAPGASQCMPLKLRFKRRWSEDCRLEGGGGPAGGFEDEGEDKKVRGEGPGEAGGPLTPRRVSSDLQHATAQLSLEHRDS
The conditions noted are these: protein: recombinant; tags: N-terminal GST; dsDNA, one strand shown. In outline: as §1

The target in assay [12] is T7, ETV3L (Homo sapiens, UniProt Q6ZN32 1-361).
T7 sequence: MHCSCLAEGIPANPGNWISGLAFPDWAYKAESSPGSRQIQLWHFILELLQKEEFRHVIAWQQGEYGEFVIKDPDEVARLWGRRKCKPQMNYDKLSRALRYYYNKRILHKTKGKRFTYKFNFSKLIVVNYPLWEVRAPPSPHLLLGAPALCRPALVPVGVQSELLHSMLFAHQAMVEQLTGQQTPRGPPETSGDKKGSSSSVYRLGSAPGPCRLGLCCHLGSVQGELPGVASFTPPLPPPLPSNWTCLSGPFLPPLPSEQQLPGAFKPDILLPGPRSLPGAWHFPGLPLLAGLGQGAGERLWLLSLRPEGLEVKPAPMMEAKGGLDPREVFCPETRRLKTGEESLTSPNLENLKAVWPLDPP
Conditions: protein: recombinant; tags: N-terminal GST; dsDNA, one strand shown. In outline:
as §1

Assay [13] addresses T8, ETS2 (Homo sapiens, UniProt P15036 1-469).
T8 sequence: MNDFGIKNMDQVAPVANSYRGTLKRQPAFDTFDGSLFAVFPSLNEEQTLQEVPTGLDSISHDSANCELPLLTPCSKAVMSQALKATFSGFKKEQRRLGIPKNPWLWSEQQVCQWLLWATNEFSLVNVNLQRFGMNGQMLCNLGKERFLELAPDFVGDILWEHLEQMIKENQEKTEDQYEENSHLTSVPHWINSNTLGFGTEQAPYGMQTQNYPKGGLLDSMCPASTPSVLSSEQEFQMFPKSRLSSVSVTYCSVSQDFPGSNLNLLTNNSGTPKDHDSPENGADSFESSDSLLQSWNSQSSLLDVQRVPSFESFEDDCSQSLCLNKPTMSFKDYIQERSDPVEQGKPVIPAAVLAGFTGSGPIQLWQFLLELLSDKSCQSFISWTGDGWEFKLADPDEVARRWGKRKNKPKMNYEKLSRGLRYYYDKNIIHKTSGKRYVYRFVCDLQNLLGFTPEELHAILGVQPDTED
The conditions noted are these: protein: recombinant; tags: N-terminal GST; dsDNA, one strand shown. In outline:
as §1

The target of assay [14] is T9, SPDEF (Homo sapiens, UniProt O95238 1-335).
T9 sequence: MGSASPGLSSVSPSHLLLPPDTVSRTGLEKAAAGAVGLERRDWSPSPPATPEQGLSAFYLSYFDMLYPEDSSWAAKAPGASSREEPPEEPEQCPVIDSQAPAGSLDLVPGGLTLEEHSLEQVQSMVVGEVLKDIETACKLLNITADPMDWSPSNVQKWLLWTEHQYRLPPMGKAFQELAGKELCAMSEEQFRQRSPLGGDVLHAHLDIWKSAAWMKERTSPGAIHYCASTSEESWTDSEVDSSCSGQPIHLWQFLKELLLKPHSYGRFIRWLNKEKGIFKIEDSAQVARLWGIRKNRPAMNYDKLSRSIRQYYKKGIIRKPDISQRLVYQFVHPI
Conditions: protein: recombinant; tags: N-terminal GST; dsDNA, one strand shown. In outline: as §1

Assay [15] addresses T10, ETV7 (Homo sapiens, UniProt Q9Y603 1-341).
T10 sequence: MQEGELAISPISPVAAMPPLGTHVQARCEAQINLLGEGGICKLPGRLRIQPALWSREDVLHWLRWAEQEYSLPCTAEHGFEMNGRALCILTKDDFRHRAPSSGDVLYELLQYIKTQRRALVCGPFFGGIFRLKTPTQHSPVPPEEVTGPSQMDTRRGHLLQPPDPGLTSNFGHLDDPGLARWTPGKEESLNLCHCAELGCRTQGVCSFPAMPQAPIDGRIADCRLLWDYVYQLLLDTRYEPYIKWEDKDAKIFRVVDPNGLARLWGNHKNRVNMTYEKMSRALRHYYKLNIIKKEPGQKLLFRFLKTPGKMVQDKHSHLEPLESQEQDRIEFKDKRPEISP
The conditions noted are these: protein: recombinant; tags: N-terminal GST; dsDNA, one strand shown. Summed up:
as §1

Assay [16] concerns the target T11, ELF5 (Homo sapiens, UniProt Q9UKW6-2 1-255).
T11 sequence: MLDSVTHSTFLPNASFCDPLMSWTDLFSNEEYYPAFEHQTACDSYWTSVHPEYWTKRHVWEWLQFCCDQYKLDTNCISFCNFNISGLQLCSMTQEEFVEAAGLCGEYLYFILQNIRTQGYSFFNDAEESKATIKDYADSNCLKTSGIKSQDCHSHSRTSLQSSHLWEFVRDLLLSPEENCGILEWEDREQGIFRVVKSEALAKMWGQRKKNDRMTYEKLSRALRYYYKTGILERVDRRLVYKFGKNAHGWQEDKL
The conditions noted are these: protein: recombinant; tags: N-terminal GST; dsDNA, one strand shown. In outline: as §1

Assay [17] has as its target T12, ETV3 (Homo sapiens, UniProt P41162-2 1-143).
T12 sequence: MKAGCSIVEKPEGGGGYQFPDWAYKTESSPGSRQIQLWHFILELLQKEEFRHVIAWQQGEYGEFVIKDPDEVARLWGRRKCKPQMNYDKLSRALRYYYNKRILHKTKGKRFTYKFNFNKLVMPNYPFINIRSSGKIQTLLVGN
The conditions noted are these: protein: recombinant; tags: N-terminal GST; dsDNA, one strand shown. Summed up:
as §1

Assay [18] addresses ETV6 (Homo sapiens, UniProt P41212 1-452). The conditions noted are these: protein: recombinant; tags: N-terminal GST; dsDNA, one strand shown. In outline: as §1

Sequence of ETV5 (P41161 whole entry): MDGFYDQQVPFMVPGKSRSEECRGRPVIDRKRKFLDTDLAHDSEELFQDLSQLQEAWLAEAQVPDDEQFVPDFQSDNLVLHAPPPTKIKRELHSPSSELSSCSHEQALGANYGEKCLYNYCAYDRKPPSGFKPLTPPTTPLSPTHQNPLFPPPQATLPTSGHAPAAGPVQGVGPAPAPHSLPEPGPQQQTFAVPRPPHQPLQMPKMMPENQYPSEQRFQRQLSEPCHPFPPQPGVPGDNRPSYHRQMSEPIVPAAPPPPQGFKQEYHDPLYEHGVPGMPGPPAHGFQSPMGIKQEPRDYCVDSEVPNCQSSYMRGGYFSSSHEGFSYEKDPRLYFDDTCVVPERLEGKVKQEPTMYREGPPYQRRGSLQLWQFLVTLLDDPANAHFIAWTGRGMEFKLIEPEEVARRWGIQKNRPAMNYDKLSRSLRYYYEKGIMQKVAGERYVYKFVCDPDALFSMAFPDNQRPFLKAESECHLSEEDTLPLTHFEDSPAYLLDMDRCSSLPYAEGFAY
Sequence of ETV6 (P41212 whole entry): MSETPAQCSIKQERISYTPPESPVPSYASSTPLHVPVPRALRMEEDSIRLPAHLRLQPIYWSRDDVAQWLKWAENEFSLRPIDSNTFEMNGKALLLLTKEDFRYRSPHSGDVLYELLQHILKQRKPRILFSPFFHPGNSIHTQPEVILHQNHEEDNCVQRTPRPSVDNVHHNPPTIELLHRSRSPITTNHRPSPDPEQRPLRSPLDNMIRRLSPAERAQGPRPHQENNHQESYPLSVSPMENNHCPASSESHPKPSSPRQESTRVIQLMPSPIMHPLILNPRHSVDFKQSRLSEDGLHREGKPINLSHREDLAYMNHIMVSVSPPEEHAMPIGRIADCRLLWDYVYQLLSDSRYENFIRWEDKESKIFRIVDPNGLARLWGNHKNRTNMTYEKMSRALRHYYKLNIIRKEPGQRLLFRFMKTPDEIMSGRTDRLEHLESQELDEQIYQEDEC
Sequence of CRX (O43186 whole entry): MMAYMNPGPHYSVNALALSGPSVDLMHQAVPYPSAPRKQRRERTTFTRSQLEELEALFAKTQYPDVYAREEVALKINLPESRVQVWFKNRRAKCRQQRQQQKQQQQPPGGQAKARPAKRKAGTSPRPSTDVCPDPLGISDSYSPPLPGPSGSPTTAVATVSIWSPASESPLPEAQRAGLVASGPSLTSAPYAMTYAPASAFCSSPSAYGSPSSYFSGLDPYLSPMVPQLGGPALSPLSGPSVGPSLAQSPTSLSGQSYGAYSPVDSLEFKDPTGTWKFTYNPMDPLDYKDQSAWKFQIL
Sequence of ETV1 (P50549 whole entry): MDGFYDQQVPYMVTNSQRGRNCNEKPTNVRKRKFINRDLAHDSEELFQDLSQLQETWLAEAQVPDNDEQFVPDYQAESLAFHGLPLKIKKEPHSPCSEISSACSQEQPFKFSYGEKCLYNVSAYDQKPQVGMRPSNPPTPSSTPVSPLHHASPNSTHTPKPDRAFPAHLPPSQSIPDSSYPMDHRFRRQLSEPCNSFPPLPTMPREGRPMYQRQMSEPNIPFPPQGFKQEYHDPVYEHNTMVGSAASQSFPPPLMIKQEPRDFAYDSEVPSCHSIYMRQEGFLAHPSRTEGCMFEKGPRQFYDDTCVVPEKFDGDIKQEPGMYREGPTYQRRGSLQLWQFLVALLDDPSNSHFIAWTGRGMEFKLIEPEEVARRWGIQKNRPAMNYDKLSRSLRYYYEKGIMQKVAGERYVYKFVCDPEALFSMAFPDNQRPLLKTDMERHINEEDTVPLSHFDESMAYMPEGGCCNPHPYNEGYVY
Sequence of HSF1 (Q00613 whole entry): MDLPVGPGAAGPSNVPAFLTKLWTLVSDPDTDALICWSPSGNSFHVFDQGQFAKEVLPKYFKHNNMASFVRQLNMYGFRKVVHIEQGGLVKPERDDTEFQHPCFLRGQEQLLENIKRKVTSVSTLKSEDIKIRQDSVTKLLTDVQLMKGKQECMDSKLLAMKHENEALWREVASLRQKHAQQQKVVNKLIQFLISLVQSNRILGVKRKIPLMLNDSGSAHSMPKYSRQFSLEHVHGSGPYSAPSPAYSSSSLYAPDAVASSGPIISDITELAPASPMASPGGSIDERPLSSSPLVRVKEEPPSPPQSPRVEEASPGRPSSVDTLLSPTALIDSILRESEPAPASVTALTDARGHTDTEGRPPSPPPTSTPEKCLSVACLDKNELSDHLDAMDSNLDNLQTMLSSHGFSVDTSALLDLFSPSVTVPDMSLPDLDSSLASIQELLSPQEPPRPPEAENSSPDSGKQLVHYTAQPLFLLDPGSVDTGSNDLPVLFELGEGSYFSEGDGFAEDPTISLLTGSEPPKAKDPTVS
Sequence of ELF4 (Q99607 whole entry): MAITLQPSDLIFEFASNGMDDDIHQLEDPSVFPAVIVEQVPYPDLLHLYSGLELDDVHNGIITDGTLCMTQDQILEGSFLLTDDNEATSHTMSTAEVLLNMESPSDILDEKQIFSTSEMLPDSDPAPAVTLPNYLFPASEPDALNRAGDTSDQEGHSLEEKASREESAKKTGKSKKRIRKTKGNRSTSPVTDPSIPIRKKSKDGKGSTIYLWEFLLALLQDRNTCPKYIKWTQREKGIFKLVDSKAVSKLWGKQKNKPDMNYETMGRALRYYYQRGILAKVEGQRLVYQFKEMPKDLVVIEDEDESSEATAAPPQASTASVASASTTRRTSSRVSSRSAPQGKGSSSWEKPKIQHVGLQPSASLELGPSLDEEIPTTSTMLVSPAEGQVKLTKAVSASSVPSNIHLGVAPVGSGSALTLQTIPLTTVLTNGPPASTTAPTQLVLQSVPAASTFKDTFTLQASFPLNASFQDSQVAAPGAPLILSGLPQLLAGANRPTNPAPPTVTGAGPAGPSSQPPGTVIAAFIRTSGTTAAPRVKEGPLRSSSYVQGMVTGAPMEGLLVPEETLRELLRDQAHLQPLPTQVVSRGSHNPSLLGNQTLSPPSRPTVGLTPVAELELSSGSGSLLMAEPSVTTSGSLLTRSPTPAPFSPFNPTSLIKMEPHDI

With CATCTA, the binding signal in [1] was 1.14 fold enrichment (6-mer frequency, TF over GST control); in assay [2], 1.15 fold enrichment (6-mer frequency, TF over GST control); in assay [3] it was 1.47 fold enrichment (6-mer frequency, TF over GST control); in assay [4], 1.34 fold enrichment (6-mer frequency, TF over GST control); in [5], 1.17 fold enrichment (6-mer frequency, TF over GST control); in assay [6], 1.33 fold enrichment (6-mer frequency, TF over GST control). The binding signal in [7] was 1.1 fold enrichment (6-mer frequency, TF over GST control); in assay [8], 1.33 fold enrichment (6-mer frequency, TF over GST control); in assay [9], 1.29 fold enrichment (6-mer frequency, TF over GST control); in assay [10], 1.16 fold enrichment (6-mer frequency, TF over GST control); in assay [11], 1.19 fold enrichment (6-mer frequency, TF over GST control); in assay [12], 1.16 fold enrichment (6-mer frequency, TF over GST control). The binding signal is 1.13 fold enrichment (6-mer frequency, TF over GST control) in [13]; 1.07 fold enrichment (6-mer frequency, TF over GST control) in [14]; 1.21 fold enrichment (6-mer frequency, TF over GST control) in [15]; 1.17 fold enrichment (6-mer frequency, TF over GST control) in assay [16]; 1.05 fold enrichment (6-mer frequency, TF over GST control) in assay [17]; 1.15 fold enrichment (6-mer frequency, TF over GST control) in assay [18].
